Compound activity deposited in PubChem by National Center for Advancing Translational Sciences (NCATS).
IP6K1 inh: IP6K1 kinase inhibition; Q92551; IP6K1 kinase, ADP-Glo luminescence, 2 h; active compounds read low; activity change, % (series mostly up to about 58 µM); 0.81% of 140,000 active; AID 1645851; in the data active = activity change below about -25%; also: % is scaled to controls: 0 for no effect and ±100 for the full control effect
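ADP-Glo luminescence measures ADP made by human IP6K1 during a 2 h RT reaction with ATP/IP6 (mix at 1.3 mM/130 uM); top library doses 57.5 and 19.1 uM final.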
KDM5B inhibitor: blocks human KDM5B histone demethylase activity. Q9UGL1. KDM5B demethylase, FDH-coupled NADH fluorescence (FDH is formaldehyde dehydrogenase). Potency, µM (highest dose often 57.7 µM), hits mostly inhibitors. 2.6% of 220,000 active; also: potency is read from the fitted curve at half-maximal effect; 0% is about no effect; nearly all actives have a fitted effect of over 70% in size
Target sequence (Q9UGL1 whole entry, looked up): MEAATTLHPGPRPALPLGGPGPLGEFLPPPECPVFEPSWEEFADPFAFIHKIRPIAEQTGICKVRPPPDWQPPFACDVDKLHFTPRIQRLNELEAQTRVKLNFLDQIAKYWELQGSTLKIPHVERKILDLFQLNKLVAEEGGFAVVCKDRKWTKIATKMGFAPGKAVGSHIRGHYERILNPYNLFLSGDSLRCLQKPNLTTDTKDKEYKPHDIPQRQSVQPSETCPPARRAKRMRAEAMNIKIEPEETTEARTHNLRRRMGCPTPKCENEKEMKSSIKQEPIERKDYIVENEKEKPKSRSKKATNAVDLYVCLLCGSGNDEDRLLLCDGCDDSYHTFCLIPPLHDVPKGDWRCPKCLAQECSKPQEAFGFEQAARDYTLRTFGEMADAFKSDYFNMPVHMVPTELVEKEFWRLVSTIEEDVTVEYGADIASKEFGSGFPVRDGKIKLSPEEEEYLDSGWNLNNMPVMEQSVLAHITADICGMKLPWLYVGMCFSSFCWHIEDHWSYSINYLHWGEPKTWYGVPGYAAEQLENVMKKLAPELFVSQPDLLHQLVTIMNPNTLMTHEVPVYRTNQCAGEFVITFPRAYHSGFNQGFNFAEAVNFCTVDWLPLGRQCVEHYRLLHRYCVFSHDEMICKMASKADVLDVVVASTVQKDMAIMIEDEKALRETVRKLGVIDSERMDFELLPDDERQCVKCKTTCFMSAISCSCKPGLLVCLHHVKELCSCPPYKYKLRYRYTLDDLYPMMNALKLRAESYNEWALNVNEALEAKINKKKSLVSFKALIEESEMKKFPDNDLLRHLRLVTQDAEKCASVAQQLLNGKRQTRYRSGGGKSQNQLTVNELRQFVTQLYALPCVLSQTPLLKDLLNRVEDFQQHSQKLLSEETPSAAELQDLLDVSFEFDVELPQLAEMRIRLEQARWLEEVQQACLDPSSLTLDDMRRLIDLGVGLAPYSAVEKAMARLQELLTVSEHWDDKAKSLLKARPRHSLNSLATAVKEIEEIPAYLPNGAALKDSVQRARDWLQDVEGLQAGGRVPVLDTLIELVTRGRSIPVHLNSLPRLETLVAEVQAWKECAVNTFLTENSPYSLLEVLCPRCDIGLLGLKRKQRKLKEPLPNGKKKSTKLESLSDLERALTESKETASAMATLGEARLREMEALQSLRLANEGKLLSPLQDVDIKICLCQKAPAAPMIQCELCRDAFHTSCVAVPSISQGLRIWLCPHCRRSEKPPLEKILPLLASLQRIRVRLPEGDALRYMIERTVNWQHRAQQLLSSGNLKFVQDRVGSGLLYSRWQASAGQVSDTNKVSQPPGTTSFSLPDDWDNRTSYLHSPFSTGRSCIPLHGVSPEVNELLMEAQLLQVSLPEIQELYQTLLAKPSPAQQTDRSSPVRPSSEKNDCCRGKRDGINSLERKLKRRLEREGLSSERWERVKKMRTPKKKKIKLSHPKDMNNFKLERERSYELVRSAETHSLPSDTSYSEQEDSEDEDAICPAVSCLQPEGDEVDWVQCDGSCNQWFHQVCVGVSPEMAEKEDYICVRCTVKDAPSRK
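KDM5BΔAP (200 nM final) in 50 mM HEPES pH 7.5, 0.01% Tween-20 was preincubated 10 min at RT with compound over a concentration range. Substrate mix (H3K4me3 12.5 µM, α-KG 25 µM, Fe²⁺, ascorbate, NAD⁺, FDH) was added, and NADH fluorescence change over 30 min gave dose-response curves.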
SNCA expr inhib: reduces expression of the alpha-synuclein gene; 0.17% of 140,000 active; Potency, µM (highest dose often 57.2 µM), for the others: top-dose activity change, negative = inhibition, hits mostly inhibitors; HEK-293 SNCA-luciferase knock-in, luminescence, 24 h;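 also: potency is read from the fitted curve at half-maximal effect; plate controls were DMSO cells for no effect and cell-free wells for full effect; nearly all actives have a fitted effect of over 45% in size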
SNCA viab count: counter-screen for SNCA expression inhibitors: cell viability. HEK-293-SNCA-luc viability, GF-AFC fluorescence, 24 h. Potency, µM (top dose mostly 57.1 µM), without a hit: top-dose activity change, negative = cytotoxicity, usual class: cytotoxic. 0.12% of 150,000 active;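 also: potency is read from the fitted curve at half-maximal effect; 0% = DMSO-treated cells and -100% = medium-only wells without cells; nearly all actives have a fitted effect of over 30% in size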
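HEK-293-SNCA-luc cells (1500/well) plated 24 h, then exposed 24 h to a dilution series; GF-AFC added 30 min at 37C, fluorescence 405/540 nm; normalised to medium-only and DMSO wells, Hill fit.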
* = called active by the depositor; i = inactive; ? = inconclusive; / = not tested or not shown; ! = a repeat was not active; [ ] = remark or other dose. The list is not random: actives were taken first. Their share in the collection is about 2.8%. Unless noted, calls follow the shape of the dose curve; as a rule, active = well fitted curve in the direction sought with a large enough effect; inconclusive = small, poorly fitted or top-dose-only effect, or another doubt; inactive = no such curve, though single readings can be large; an effect the other way counts as inactive or inconclusive.

SMILES	IP6K1 inh	KDM5B inhibitor	SNCA expr inhib	SNCA viab count
COc1ccc(OC)c(-c2cnc3[nH]cc(CC(=O)N4CCN(C)CC4)c3c2)c1	-7	i	-14%[87.6 µM]	0%[87.6 µM]
C/C=C(\C)C(=O)O[C@H]1[C@H](OC(C)=O)[C@]2(CO)[C@H](O)[C@H](O)[C@]3(C)C(=CCC4[C@@]5(C)CC[C@H](O[C@@H]6O[C@H](C(=O)O)[C@@H](O)[C@H](O[C@@H]7OC[C@H](O)[C@H](O[C@@H]8OC[C@H](O)[C@H](O)[C@H]8O)[C@H]7O)[C@H]6O[C@@H]6O[C@H](CO)[C@@H](O)[C@H](O)[C@H]6O)C(C)(C)C5CC[C@]43C)[C@@H]2CC1(C)C (stereo partly specified)	-4	/	/	?
O=C1[C@H]2CNC[C@H]2C(=O)N1CCc1ccccc1	14	i	?	5%
CCCS(=O)(=O)Nc1ccc(=O)n2c1[C@@H]1C[C@@H](CN(C(=O)Nc3ccc(OC)cc3)C1)C2	1	28µM*	4%	-2%
COc1ccccc1-c1cc([C@H]2CN3CC[C@H]2C[C@@H]3CNC(=O)CCC(=O)O)nc(C)n1	8	32µM*	-8%	4%
CCCCOC(=O)N1C[C@H](C(=O)OCC)[C@H]2c3ccccc3NC(=O)[C@]21C	7	/	?	-5%[23.9 µM]
COc1ccc([C@@H]2CN(C(=O)Nc3ccc(C)cc3)[C@@H]3C4CCN(CC4)[C@@H]32)cc1	9	i	119%	10%
O=C1NC2(CCN(Cc3ccccn3)C2)OCc2ccccc21 (stereo unspecified)	14	40µM*	-7%[87.6 µM]	-1%[87.6 µM]
Cc1ccc2c(c1)[C@H]1CN(C)CC[C@H]1N2C(=O)CSc1nnnn1-c1ccc(Cl)cc1	3	/	/	-18%
Cc1ccccc1S(=O)(=O)N1[C@H]2CC[C@@H]1c1cnc(-c3ccccc3)nc1C2	20	i	18%	-4%
Cc1ncc2c(n1)C[C@@H]1CC[C@H]2N1C(=O)Nc1ccc(C)c(C)c1	19	i	-22%	3%
CN1CCN2C(=O)N(Cc3cccnc3)C[C@H]2C1	2	i	3%[87.6 µM]	10%[87.6 µM]
CCOC(=O)[C@H]1CN(C(=O)Nc2ccc3c(c2)OCO3)[C@]2(C)C(=O)N(CC3CC3)c3ccccc3[C@H]12	7	/	34%[25.6 µM]	-3%[23.9 µM]
CCCNC(=O)OC[C@H]1C[C@@H]2CCN1C[C@@H]2c1cc(-c2ccccc2OC)nc(C)n1	4	35µM*	-19%[87.6 µM]	0%[87.6 µM]
COc1ccccc1NC(=O)Nc1ccc2n(c1=O)C[C@H]1C[C@@H]2CN(C2CCOCC2)C1	4	16µM*	-6%	-8%
Cc1ccccc1-c1ccc2n(c1=O)C[C@H]1C[C@@H]2CN(Cc2cccs2)C1	0	32µM*	-26%[87.6 µM]	2%[87.6 µM]
O=C(c1ccc(F)cc1)N1C[C@@H]2C[C@H](C1)c1ccc(C3CCCCC3)c(=O)n1C2	10	32µM*	-2%[87.6 µM]	-8%[87.6 µM]
CCCS(=O)(=O)Nc1ccc(=O)n2c1[C@@H]1C[C@@H](CN(C(=O)COc3ccccc3)C1)C2	14	32µM*	-7%	8%
CCN1Cc2ccccc2NC(=O)C12CCNC2 (stereo unspecified)	-9	56µM*	15%	2%
O=c1c(-c2cccs2)ccc2n1C[C@H]1C[C@@H]2CN(Cc2cc3ccccc3o2)C1	6	32µM*	-3%[87.6 µM]	2%[87.6 µM]
CN(C[C@H]1CN2CC[C@H]1C[C@@H]2CNC(=S)NCc1ccco1)c1ccccc1	-4	?	?	-19%[87.6 µM]
Cc1ccc(C(=O)NC[C@H]2C[C@@H]3CCN2C[C@@H]3c2cc(-c3cccs3)nc(C)n2)cc1	19	35µM*	?	?
CC[C@H]1C[C@H]2[C@@H]3CCC4=CC(=O)CC[C@@H]4[C@H]3CC[C@]2(C)[C@H]1O	-12	/	13%[25.6 µM]	1%
CCCN1CC[C@@H](CO)N(C)c2nc(C)ccc2C1	25	?	-15%[87.6 µM]	4%[87.6 µM]
CC(C)(C)CC(=O)N1C[C@@H]2C[C@H](C1)c1ccc(NC(=O)Nc3cccc(F)c3)c(=O)n1C2	-14	28µM*	62%	-3%
SMILES	IP6K1 inh	KDM5B inhibitor	SNCA expr inhib	SNCA viab count
COCCC(=O)N1C[C@@H]2C[C@H](C1)c1ccc(-c3cccc(C(F)(F)F)c3)c(=O)n1C2	7	40µM*	-10%[87.6 µM]	-11%[87.6 µM]
O=c1ccc(-c2cccs2)c2n1C[C@H]1C[C@@H]2CN(S(=O)(=O)c2cccc(C(F)(F)F)c2)C1	25	i	24%	4%
Cn1cc(-c2cnc3[nH]cc(CC(=O)N4CCN(Cc5ccccc5)CC4)c3c2)cn1	-4	28µM*	-5%[87.6 µM]	1%[87.6 µM]
O=C(O)COCC(=O)N1C[C@@H]2C[C@H](C1)c1ccc(-c3cccc(C(F)(F)F)c3)c(=O)n1C2	4	32µM*	-4%	-1%
O=C(c1ccccc1)N1C[C@@H]2C[C@H](C1)c1ccc(-c3ccc(Cl)cc3)c(=O)n1C2	-4	i	29%[87.6 µM]	-18%[87.6 µM]
Cc1ccc2c(n1)N(C)[C@H](CO)CCN(C1COC1)C2	-5	32µM*	-1%[87.6 µM]	5%[87.6 µM]
CC[C@H]1CN2CC[C@H]1C[C@@H]2CNCc1ccc(-c2ccccc2)cc1	-13	i	-14%[87.6 µM]	?
CN1CCN(C(=O)Cc2ccc(Cl)cc2Cl)CC1	/	i	/	/
COc1cc2c(cc1Oc1ccccc1)NC(=O)C21CCN(Cc2ccccc2)CC1	-16	i	?	-20%[87.6 µM]
CC(C)NC(=O)N1C[C@@H]2C[C@H](C1)c1ccc(-c3cccc(C(F)(F)F)c3)c(=O)n1C2	16	i	?	-1%[87.6 µM]
Cc1ccccc1-c1cnc2[nH]cc(CC(=O)N3CCN(C)CC3)c2c1	-12	32µM*	-20%[87.6 µM]	1%[87.6 µM]
O=C1NCCCCCCN(Cc2cccnc2)[C@H]2CCC[C@@H]12	9	7.9µM*	?	-3%
Cc1cnc(CCN)n1CC1CC1	-4	7.9µM*	1%	?
Cc1nc(-c2ccccc2Br)cc([C@H]2CN3CC[C@H]2C[C@@H]3CNC(=O)Nc2cccc(C#N)c2)n1	0	?	-3%	?
Cc1ccccc1-c1ccc2n(c1=O)C[C@H]1C[C@@H]2CN(C(=O)CCC(=O)O)C1	21	?	1%[87.6 µM]	-3%[87.6 µM]
CCCCc1cn(C[C@H]2CC3CCN2C[C@@H]3C(=O)NCc2ccco2)nn1 (stereo partly specified)	10	i	-15%[87.6 µM]	1%[87.6 µM]
CSCC(=O)N1C[C@@H]2C[C@H](C1)c1c(-c3ccc(NC(C)=O)cc3)ccc(=O)n1C2	2	28µM*	-24%[87.6 µM]	4%[87.6 µM]
CCOC(=O)[C@H]1CN(C(=O)CC2CCCC2)[C@]2(C)C(=O)N(CC3CC3)c3ccccc3[C@H]12	7	/	?	-9%[23.9 µM]
O=C(O)CSCC(=O)N1C[C@@H]2C[C@H](C1)c1ccc(-c3cccc(C(F)(F)F)c3)c(=O)n1C2	12	32µM*	-8%	-1%
Cc1ncc2c(n1)C[C@@H]1CC[C@H]2N1C(=O)CCc1ccccc1	23	i	5%	10%
COc1cc2c(cc1OCc1ccccc1)N(C(=O)c1c[nH]c3ccccc13)CC21CCN(C)CC1	-4	i	?	25µM*
CN1CCN(C(=O)Cc2c[nH]c3ncc(-c4ccc(F)c(Cl)c4)cc23)CC1	1	40µM*	5%[87.6 µM]	2%[87.6 µM]
COc1ccc2c(c1OC)CN1CCc3cc4c(cc3C1C2)OCO4 (stereo unspecified)	14	/	3µM*!	?
CN1CCN(C(=O)Cc2c[nH]c3ncc(-c4cccc(F)c4)cc23)CC1	-12	28µM*	5%[87.6 µM]	8%[87.6 µM]
